# Test results: PubChem BioAssay AID720518 (National Center for Advancing Translational Sciences (NCATS), 2013)
# Results filed as inconclusive are left out. Where a call stands in place of a potency, no number is given. Active and inactive are the calls of the source. Calls come from the whole dose curve.
# Assay: qHTS for Inhibitors of Cell Surface uPA Generation: Wild-type Protective Antigen (WT-PrAg) Counterscreen for Cherry-picked Compounds
# Details: cells, WT protective antigen toxicity counterscreen; series mostly up to 115 µM
row,Structure (SMILES),Potency
1,CN(C)C(=O)NC(NC(=S)Nc1ccccc1)C(Cl)(Cl)Cl (centres undefined),inactive
2,COCCn1nnnc1C(C(C)C)N1CCCC(C)C1 (centres undefined),inactive
3,O=C(Nc1ccc(N2CCOCC2)cc1)c1ccc(Cl)c(S(=O)(=O)N2CCCC2)c1,inactive
4,Cc1cc(C)c(NC(=O)Cn2nnc(C(=O)NCc3ccc4c(c3)OCO4)c2N)c(C)c1,inactive
5,CC1=C(C(=O)OCc2ccccc2)C(c2cccc([N+](=O)[O-])c2)NC(=O)N1 (centres undefined),inactive
6,c1cncc(C2CCCCN2)c1 (centres undefined),inactive
7,C[C@]12CCC(O)CC1CCC1C2CC[C@]2(C)C(c3cc(C(F)(F)F)n[nH]3)CCC12 (some centres undefined),inactive
8,O=C(NC1CC1)C1CCCN(C(=O)NC2CCCCC2)C1 (centres undefined),inactive
9,CN(CCC#N)C(=S)Nc1ccc(Oc2ccccc2)cc1,inactive
10,Cc1nn(CC(=O)OCC(=O)NC(C)c2ccccc2)c(C)c1[N+](=O)[O-] (centres undefined),inactive
11,Cc1cc(=O)n2nc(N3CCCC(C(=O)NCc4ccc(Cl)cc4)C3)sc2n1 (centres undefined),inactive
12,CCOC(=O)C1=CC[C@@H](c2cc3ccc(OC)cc3n2C)N(S(=O)(=O)c2ccc(C)cc2)[C@H]1C(=O)OCC,inactive
13,Fc1cccc(Cl)c1CSc1ccc(-c2cccnc2)nn1,inactive
14,COc1ccc(N2CC(C(=O)Nc3nnc(SCCC4OCCO4)s3)CC2=O)cc1 (centres undefined),inactive
15,C=C1C(=O)[C@@]23[C@H](O)C[C@@H]4C(C)(C)CC[C@H](O)[C@]4(C)[C@@H]2C[C@H](O)[C@@H]1[C@H]3O,inactive
16,CC1CCN(C2=C(NS(=O)(=O)c3ccc(Br)cc3)C(=O)c3ccccc3C2=O)CC1,inactive
17,COc1ccc(C(=O)NC(C)c2cnn(-c3ccccn3)c2C)o1 (centres undefined),inactive
18,Cc1cc(C)n(CCCNC(=O)c2ccc(C)o2)n1,inactive
19,CCc1ccccc1N1C(=O)CC(Sc2nccc(C)n2)C1=O (centres undefined),inactive
20,Cc1ccc(NC(=O)CC2OC(=O)c3ccccc32)cc1S(=O)(=O)N1CCOCC1 (centres undefined),inactive

row,Structure (SMILES),Potency
1,Cc1nc([N+](=O)[O-])cn1CCCCN1C(=O)c2ccccc2C1=O,inactive
2,COC(=O)[C@H](CC(C)C)N(Cc1ccccc1)S(=O)(=O)N(Cc1ccc(OC)cc1)[C@@H](CC(C)C)C(=O)OC,inactive
3,O=C(/C=C/c1cccc(Oc2ccccc2)c1)N1CCOCC1,inactive
4,CCN(CC)CCNC(=O)/C(=C/c1cn(CC)c2ccccc12)NC(=O)c1cc(OC)c(OC)c(OC)c1,inactive
5,COCCN1C(=O)C(=O)/C(=C(/O)c2ccc(S(=O)(=O)N3CCOCC3)cc2)C1c1cccc([N+](=O)[O-])c1 (centres undefined),inactive
6,Cc1nn(C)c(C)c1S(=O)(=O)N1CCC(C(=O)NC2CCCCCC2)CC1,inactive
7,O=C(c1ccco1)N1CCN(c2ncccn2)CC1,inactive
8,COc1ccc(OC)c(NC(=O)C2CC2c2ccccc2)c1 (centres undefined),inactive
9,CCc1c(C)sc(NC(=S)N2CC(C)OC(C)C2)c1C(=O)OC (centres undefined),inactive
10,Cc1ccc(OCc2cc(C(=O)N(C)Cc3cc(C4CC4)n[nH]3)no2)cc1C,inactive
11,CCOCc1nnc(NC(=O)C2CCN(C(=O)C3CC(=O)N(c4ccc(C)cc4)C3)CC2)s1 (centres undefined),inactive
12,Oc1ccc(/C=N/Nc2cccc(Cl)n2)c(O)c1,inactive
13,COC(=O)CNC(=O)COC(=O)/C=C/c1ccccc1[N+](=O)[O-],inactive
14,O=C(C1=C[C@H](c2ccccc2)C[C@H](OCCCCO)O1)N1CCN(Cc2ccc3c(c2)OCO3)CC1,inactive
15,Cc1cc(NC(=O)COc2cccc([N+](=O)[O-])c2)no1,inactive
16,CCN(C1CCS(=O)(=O)C1)S(=O)(=O)c1ccc2ccccc2c1 (centres undefined),inactive
17,O=C(CCS(=O)(=O)c1ccc2c(c1)NC(=O)CS2)NCc1cccs1,inactive
18,CC(=O)NCCc1cnc[nH]1,inactive
19,O=C(COC(=O)c1cccc([N+](=O)[O-])c1)NNC(=O)c1cccs1,inactive
